Compounds without any hit were thinned out: in the full panel of roughly 79,000, 15% have a hit. Cut-off read from the data, not from the text of the source: active = growth inhibition above about 70%; inactive = the rest.
What was measured:
[1] = NCI Yeast Anticancer Drug Screen. Data for the rad50 strain (AID 155);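 note: 0% = growth of vehicle-only cultures of the same strain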; conditions: S. cerevisiae rad50 strain growth inhibition; at 50.0 µM; hits give high values
Summary of the method: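 Cells are treated with compound, grown, and their growth is then scored against vehicle-only cultures of the same repair-deficient yeast strain.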

[2] = NCI Yeast Anticancer Drug Screen. Data for the mec2-1 strain (AID 157); conditions: S. cerevisiae mec2-1 strain, at 50.0 µM, hits give high values
Summary of the method: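 Growth inhibition is read against vehicle-treated controls after compound exposure of the mec2-1 yeast strain, which is defective in DNA damage repair or cell cycle control.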

[3] = NCI Yeast Anticancer Drug Screen. Data for the sgs1 mgt1 strain (AID 161);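 note: 0% = growth of cultures given vehicle only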; conditions: S. cerevisiae sgs1 mgt1 strain, at 50.0 µM, hits give high values
Summary of the method: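 Compounds are added to genetically altered yeast, and growth is compared with cultures given vehicle alone to give percent inhibition.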

[4] = NCI Yeast Anticancer Drug Screen. Data for the cln2 rad14 strain (AID 165);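 note: 0% = growth equal to vehicle treated cultures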; conditions: S. cerevisiae cln2 rad14 strain, at 50.0 µM, hits give high values
Summary of the method: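 Growth inhibition, relative to vehicle-treated controls, is the read-out. The test organism is a yeast strain with defined genetic alterations, cln2 rad14.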

[5] = NCI Yeast Anticancer Drug Screen. Data for the bub3 strain (AID 167); conditions: S. cerevisiae bub3 mutant strain, at 50.0 µM, hits give high values
Summary of the method: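 Part of a panel of yeast mutants defective in DNA damage repair or cell cycle regulation. Each strain is grown with compound, and inhibition is calculated relative to solvent-treated cultures.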

[6] = NCI Yeast Anticancer Drug Screen. Data for the mlh1 rad18 strain (AID 175); conditions: S. cerevisiae mlh1 rad18 strain growth inhibition; at 50.0 µM; hits give high values
Summary of the method: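 Cells of a genetically altered yeast strain, deficient in DNA damage repair, were treated with compound. Their growth was then compared with that of vehicle-treated cultures to give inhibition.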

Measured: growth inhibition

CCCCC1c2c([nH]c3ccccc23)C2C(=O)N(c3ccc(OC)cc3)C(=O)C2C1CCC (configuration not stated)
inactive: [1] 9.75% | [2] -19.5% | [3] -14.6% | [4] -27.5% | [5] 1.6% | [6] -5.6%

COC(OC)C1CC=CCCC1C(=O)O (configuration not stated)
inactive: [1] 17.1% | [2] 16.8% | [3] 11.7% | [4] -0.4% | [5] 14.2% | [6] -8.65%

CC(=O)Nc1cccc(OCCOc2ccccc2[N+](=O)[O-])c1
inactive: [1] -0.6% | [2] -11.3% | [3] -8.65% | [4] 3.15% | [5] 4.7% | [6] 8.2%

O=c1oc2ccc(Cl)cc2n1CN1CCOCC1
inactive: [1] 1.9% | [2] -26.9% | [3] 1.95% | [4] 12.8% | [5] -34.2% | [6] 5.55%

COc1ccc(OC)c(CSc2ccc(OC)c(OC)c2)c1
inactive: [1] 18.7% | [2] 31.9% | [3] 43.8% | [4] 13.8% | [5] 57.9% | [6] 33%

Cc1ccc(C(=O)C2CC2c2ccccc2)cc1 (configuration not stated)
inactive: [1] 6.05% | [2] -1.9% | [3] -13.7% | [4] -38% | [5] -0.95% | [6] -7%

Cc1ccc(/C=C/C(=O)c2sc(C(N)=S)nc2C)cc1
inactive: [1] 35.9% | [2] 14.2% | [3] 8.15% | [4] 16.3% | [5] 11.2% | [6] 39%

CCN(CC)/C(C=[N+]=[N-])=N\C(N)=N\S(=O)(=O)c1ccc(OC)cc1
inactive: [1] -37.2% | [2] -13.9% | [3] -13.8% | [4] -28% | [5] 4.05% | [6] 13.4%

COC(=O)C1(O)C(=O)NC2=C1C(=O)c1ccccc1C2=O (configuration not stated)
inactive: [1] 9.75% | [2] 5.8% | [3] 8.05% | [4] -8.7% | [5] 28.9% | [6] 13.8%

C=CC(=NC(C)C)N(C)c1ccccc1
inactive: [1] 5.2% | [2] 13.9% | [3] 1.7% | [4] -7.9% | [5] 26.5% | [6] -1.8%

Nc1nc2[nH]c(=O)c(C(=O)O)nc2c(=O)[nH]1
inactive: [1] 8.35% | [2] -6.15% | [3] -5.05% | [4] -16.6% | [5] 10.4% | [6] -11.6%

Cc1c(COC(=O)NC(C)C)c(COC(=O)NC(C)C)c2n1CCS2(=O)=O
inactive: [1] -26.8% | [2] -20.8% | [3] 4.75% | [4] -32.7% | [5] 0.5% | [6] -21.6%

CCN(CC)CCCNc1ncc(C)c2[nH]c3ccncc3c12
inactive: [1] 2.9% | [2] 22.6% | [3] 0.4% | [4] -9.1% | [5] -0.25% | [6] 12.1%

N#CCc1ccc(/C(C#N)=C2/OC(=N)C(c3ccc(CC#N)cc3)C2=O)cc1 (configuration not stated)
inactive: [1] -10.3% | [2] 2.65% | [3] -5.45% | [4] -21.6% | [5] -20.7% | [6] -16.4%

O=C(Oc1ccc(-c2ccccc2)cc1)c1cccc([N+](=O)[O-])c1
inactive: [1] -10.1% | [2] -4.5% | [3] 7.1% | [4] -11.4% | [5] 27.5% | [6] 0.2%

CCc1ccccc1NC(=O)Nc1cc(C)ccn1
inactive: [1] 25.6% | [2] 12.9% | [3] 21.8% | [4] 21.3% | [5] 32% | [6] 27.9%

CC1=NOC(=O)/C1=C/c1ccccc1C
inactive: [1] 51.2% | [2] 2.55% | [3] 27.9% | [4] 8.15% | [5] 17.4% | [6] 36.9%

CC(C)(C)N=C(N)NC#N
inactive: [1] 9.6% | [2] 9.25% | [3] -9.85% | [4] 17.1% | [5] -4.5% | [6] -33.3%

COc1ccc(/C=C(\C(C)=O)C(=O)Nc2ccccc2)cc1
inactive: [1] 21.1% | [2] 16.4% | [3] 22.2% | [4] 39.1% | [5] 6.2% | [6] 25.4%

COC(=O)CCSSCCC(=O)OC
inactive: [1] 2.15% | [2] -13.1% | [3] -1.6% | [4] -6.15% | [5] -21.4% | [6] 24.9%

CCC1(CC)OC(=O)C(=O)N1N(C)C
inactive: [1] -16.9% | [2] -0.8% | [3] -13.9% | [4] -15.2% | [5] -10.9% | [6] -13.7%

O=S(=O)(c1ccccc1)C1C2CCC(O2)C1S(=O)(=O)c1ccccc1 (configuration not stated)
inactive: [1] 19.4% | [2] 7.8% | [3] 15.7% | [4] 30.9% | [5] 29.6% | [6] 10.1%

O=C(Nc1cccc([N+](=O)[O-])c1)N1CCCC1
inactive: [1] -7.1% | [2] -16.4% | [3] -7.75% | [4] -3.9% | [5] -7.5% | [6] -20.6%

N#CCCCCCCO
inactive: [1] 14.6% | [2] -20.6% | [3] 11.4% | [4] 15.4% | [5] 5.35% | [6] 17.5%

CNC(=S)NC(=S)N(C)C
inactive: [1] -1.15% | [2] -29.9% | [3] 35.2% | [4] -25.8% | [5] -35.2% | [6] 35.9%

CCOC(=O)/C(=C\c1ccccc1)C(=O)O
inactive: [1] -6.75% | [2] -29.9% | [3] -6.25% | [4] 26% | [5] -21.9% | [6] -1.8%

CCCCC(CC)CCC(C)=O (configuration not stated)
inactive: [1] 5.8% | [2] -0.8% | [3] 0.35% | [4] 3.3% | [5] 1.75% | [6] -0.9%

CSc1n[nH]c(=O)c2nc[nH]c12
inactive: [1] -9.3% | [2] -9.2% | [3] 0.55% | [4] -34.5% | [5] 7.75% | [6] -5.2%

CC(=O)Oc1ccc(OC(C)=O)c([N+](=O)[O-])c1
inactive: [1] 24.1% | [2] 17.2% | [3] -1.65% | [4] -9.75% | [5] 1% | [6] 29.2%

COC(=O)C1(NC(=O)C2(N3C(=O)c4ccccc4C3=O)CCCC2)CCCC1
inactive: [1] -7.95% | [2] -0.95% | [3] -12.7% | [4] -9.45% | [5] -17.9% | [6] 1.6%

O=NN(CCCl)C(=O)NC1CCC(O)CC1 (configuration not stated)
inactive: [1] -16.9% | [2] -10.8% | [3] -24% | [4] 13.2% | [5] -4.2% | [6] -4.2%

CCOC(=O)c1c2c(nc3c1CCCC3)CCCC2
inactive: [1] 3.2% | [2] 3.45% | [3] -1.6% | [4] -1.05% | [5] 7.4% | [6] -24.9%

CC(=O)Nc1ccc(C(F)(F)F)cc1
inactive: [1] -5.2% | [2] -7.75% | [3] -15.8% | [4] -3.15% | [5] -7.7% | [6] 13.2%

c1ccc(CNC2Cc3ccccc3C2)cc1
inactive: [1] 19.6% | [2] -10.7% | [3] 0.55% | [4] -36.1% | [5] -11.7% | [6] -2.4%

Cn1c(=O)c2c(ncn2Cc2ccccc2)n(C)c1=O
inactive: [1] -1.65% | [2] -13.2% | [3] 3.95% | [4] -10.7% | [5] 45.1% | [6] 4%

c1cnc(NC(Nc2ncccn2)c2ccco2)nc1
inactive: [1] -6.5% | [2] -8.9% | [3] -5.55% | [4] -21.9% | [5] -12.2% | [6] -10.4%

CCC(C)OC(=S)S.[Cu+2] (configuration not stated)
inactive: [1] -23.6% | [2] 19.4% | [3] -0.85% | [4] -4.8% | [5] -76.5% | [6] -44.9%

CN1c2ccccc2SC1(C)CCC(=O)O (configuration not stated)
inactive: [1] 21.5% | [2] 35.9% | [3] 37.6% | [4] 6% | [5] 29.6% | [6] 7.65%

CCc1cc2c(c3c1CCC3=O)CC1(Cc3ccc(C)cc3C1)C2 (configuration not stated)
inactive: [1] -47.1% | [2] -54.5% | [3] -32.5% | [4] -21.6% | [5] -22.1% | [6] -44.7%

CNC(=S)NNC1=NCCCCN1
inactive: [1] -41.2% | [2] -20% | [3] -16.1% | [4] 3.9% | [5] 2.1% | [6] -16.1%

Cc1cccc(OCC(O)CN(Cc2ccsc2)c2ccccn2)c1 (configuration not stated)
inactive: [1] 18.4% | [2] 16.4% | [3] 18.2% | [4] 37.3% | [5] 14.9% | [6] 8.2%

O=S(=O)(NCCBr)c1ccccc1
inactive: [1] -1.5% | [2] 2.45% | [3] -8.9% | [4] 11.6% | [5] -2% | [6] 2.05%

From PubChem BioAssay (NCI)
